TDP1 cell noCPT: qHTS for Inhibitors of human tyrosyl-DNA phosphodiesterase 1 (TDP1): qHTS in cells in absence of CPT | DT40 Tdp1-/- hTDP1 cells, no CPT, ATP luminescence, 48 h | Potency, µM (top dose mostly 46.2 µM), for inactives: at the highest dose activity change, negative = growth inhibition, actives largely listed as inhibitors | 15% of 420,000 active | AID 686978, 2013; further: nearly all actives have a fitted effect of over 55% in size
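Growth kinetics read by CellTiter-Glo luminescence after ≥48 hr at 37 °C. Cells: DT40 Tdp1-/- stably carrying human TDP1, 400 per well, compound exposure in the absence of CPT (DMSO vehicle).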
Gal4-VP16 FLuc: VP16 counterscreen qHTS for inhibitors of ROR gamma transcriptional activity; Drosophila S2 Gal4-VP16 UAS-luciferase, luminescence, 20 h; Potency, µM (top dose mostly 53.6 µM), for the others: top-dose activity, negative = inhibition, hits mostly inhibitors; 3.5% of 310,000 active; AID 2546, 2010;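 further: Gal4-VP16 expression switched on by copper sulfate through the metallothionein promoter; nearly all actives have a fitted effect of over 50% in size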
RORgamma inh: qHTS for inhibitors of ROR gamma transcriptional activity. Nuclear receptor ROR-gamma (Mus musculus), P51450. Drosophila S2 Gal4-RORgamma UAS-luciferase reporter, 20 h. Potency, µM (highest dose often 53.6 µM), for inactives: at the top dose activity change, negative = inhibition, most hits filed as inhibitors. 5.4% of 310,000 active. AID 2551, 2010; further: nearly all actives have a fitted effect of over 60% in size
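Using a luciferase readout, inhibitors were identified by reduced reporter activity in Drosophila cells coexpressing a copper-inducible Gal4–ROR gamma fusion and UAS-driven Photinus luciferase, incubated 20 hr after 700 uM copper sulfate.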
12-LOX inh: Primary qHTS assay for inhibitors of human arachidonate 12S-lipoxygenase (ALOX12): Round 2 | Polyunsaturated fatty acid lipoxygenase ALOX12 (Homo sapiens), P18054 | Potency, µM (titrated, usually from 108 µM), inactives show at the top dose activity change, negative = inhibition, usual class: inhibitors | AID 1671190, 2021 | 1.1% of 580,000 active | purified 12hLO, xylenol orange hydroperoxide absorbance
Target sequence (P18054 whole entry, looked up): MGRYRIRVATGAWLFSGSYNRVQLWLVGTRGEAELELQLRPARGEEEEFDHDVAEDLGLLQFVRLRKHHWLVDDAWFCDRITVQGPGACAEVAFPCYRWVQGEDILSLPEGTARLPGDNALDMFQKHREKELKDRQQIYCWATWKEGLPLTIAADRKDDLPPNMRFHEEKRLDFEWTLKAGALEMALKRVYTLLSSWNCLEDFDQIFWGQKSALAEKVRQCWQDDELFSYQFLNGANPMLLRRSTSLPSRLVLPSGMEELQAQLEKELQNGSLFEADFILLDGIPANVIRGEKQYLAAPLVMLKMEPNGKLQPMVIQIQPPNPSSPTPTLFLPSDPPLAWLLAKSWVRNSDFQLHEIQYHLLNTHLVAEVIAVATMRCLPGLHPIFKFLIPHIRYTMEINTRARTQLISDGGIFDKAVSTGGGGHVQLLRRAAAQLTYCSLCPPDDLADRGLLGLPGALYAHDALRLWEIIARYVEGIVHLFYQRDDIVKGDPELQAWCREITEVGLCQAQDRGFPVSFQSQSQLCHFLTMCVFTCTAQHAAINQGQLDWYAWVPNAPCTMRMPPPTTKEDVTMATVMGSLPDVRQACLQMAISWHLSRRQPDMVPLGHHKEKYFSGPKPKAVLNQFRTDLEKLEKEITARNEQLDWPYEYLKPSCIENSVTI
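Purified human 12hLO (150 nM final) in 25 mM Hepes, 0.01% Triton X-100, pH 7.0 was preincubated 15 min at room temperature with compound. Then 40 uM arachidonic acid was added, 30 min. Hydroperoxide was read by Fe-XO absorbance ratio 573/405 nm.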
ELG1 repair inh: qHTS screen for small molecules that inhibit ELG1-dependent DNA repair in human embryonic kidney (HEK293T) cells expressing luciferase-tagged ELG1 | 2.3% of 330,000 active | Potency, µM (titrated, usually from 46.1 µM), inactives show at the top dose activity change, negative = inhibition, most hits filed as inhibitors | HEK293T ELG1-luciferase reporter, luminescence, 16 h; DNA damage induced by 5-fluorouridine; further: nearly all actives have a fitted effect of over 55% in size
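Step one: seed 2,000 cells per well. Step two: pin-transfer compound or DMSO alongside 5-fluorouridine. Step three: incubate 16 hr, 37 °C, 5% CO2. Step four: add ONE-Glo, wait 30 min, read luminescence.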
TDP1 cell CPT: qHTS for Inhibitors of human tyrosyl-DNA phosphodiesterase 1 (TDP1): qHTS in cells in presence of CPT | Potency, µM (top dose mostly 46.2 µM), without a hit: at the top dose activity change, negative = growth inhibition, usual class: inhibitors | AID 686979, 2013 | chicken DT40 Tdp1-/-;hTDP1 cells + 20 nM CPT, ATP luminescence, 48 h | 12% of 420,000 active; further: nearly all actives have a fitted effect of over 55% in size
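Cell growth measured by CellTiter-Glo luminescence after a minimum 48 h, 37 C compound exposure with 20 nM CPT in Tdp1-knockout DT40 cells stably expressing hTDP1, seeded 400/well; qHTS titration format.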
Active calls of the source: *; i = inactive; ? = inconclusive; · = not tested or not shown; ! = repeats disagree; [ ] = another dose, or the depositor's remark. A selection: hits, their analogues and other compounds. The true share with any hit is near 15%. The call rests on the fitted dose curve; in most records, active means well fitted curve in the direction sought with a large enough effect; inconclusive means small, poorly fitted or top-dose-only effect, or another doubt; inactive means no such curve, though single readings can be large; an effect the other way counts as inactive or inconclusive. On the % scale 0 is the no-effect control and ±100 the full control effect; potency means the concentration at half of the fitted maximal effect.

SMILES	TDP1 cell noCPT	Gal4-VP16 FLuc	RORgamma inh	12-LOX inh	ELG1 repair inh	TDP1 cell CPT
O=C(NCCc1ccc2c(c1)OCCO2)c1cc(S(=O)(=O)N2CCCC2)ccc1Cl	?	·	·	-3.0%	-29.2%	18.4µM*
CC1CCCCC1NC(=S)NC(=O)c1ccccc1Br (configuration not stated)	?	5.01µM*	2.82µM*	?	?	?
COCc1ccc(-c2c(-c3ccc(OC)cc3)oc(=O)c3cc(OC)c(OC)cc23)cc1	23.1µM*	·	·	-8.6%	-8.5%	?
CC1=CC(C)(C)[N+](C)(C)c2ccc(C)cc21	18.4µM*	-6.5%	4.7%	?	-7.8%	?
CCc1cccc(OCCCCN(CC)CC)c1	-11.1%	2.7%	-3.9%	1.12µM*	0.2%	-27.2%
CCOc1cc(NC(=S)Nc2cccc(OC)c2)c(OCC)cc1NC(=O)C(C)C	-27.8%	?	8.91µM*	-7.3%	?	-23.0%
Cc1ccc(C2CC(c3cccs3)=NN2C(=O)CSC2=NN3CCCC(=O)N=C3S2)cc1 (configuration not stated)	?	4.0%	-7.1%	-4.9%[57.4 µM]	-12.7%	13µM*
COC(=O)C1=C(C)N(Cc2ccc(Br)cc2)C(=S)NC1c1ccc(OC)cc1 (configuration not stated)	·	·	·	44.7µM*	·	·
CCOC(=O)c1cc(-c2csc(COc3ccccc3Cl)n2)on1	16.4µM*	-9.5%	-3.0%	264.0%	-27.9%	20.6µM*
COc1cc(O)c(C(CCN2CCCC2)c2ccc3c(c2)OCO3)c(OC)c1 (configuration not stated)	23.1µM*	-6.0%	-14.4%	?	?	23.1µM*
Cc1ccccc1NC(=O)Cn1c(=O)oc2ccccc21	2.06µM*	3.3%	9.6%	11.4%	2.1%	3.66µM*
CCOC(=O)c1[nH]c(CSc2nnc(-c3ccc(OC)cc3)o2)c(C(=O)OCC)c1C	-10.6%	20.8%	16.4%	0.0%	?	-19.3%
CCOc1ccc(C(=O)OCC(=O)NCC(F)(F)F)cc1	·	·	·	21.1%	·	·
Cc1ccc(-c2noc(CCn3c(=O)[nH]c4cc5c(cc4c3=O)OCO5)n2)cc1	·	·	·	-6.5%	·	·
CN1C(=O)CO[C@H](c2ccc(NC(=O)C3CCCC3)cc2)[C@H]1CO	·	·	·	39.3%[176 µM]	·	·
O=C1OC(CN2CCOCC2)CN1/N=C/c1ccc([N+](=O)[O-])o1 (configuration not stated)	-24.7%[21.1 µM]	·	·	?	·	-25.5%[21.1 µM]
CCOC(=O)[C@]12CCC=C1N(Cc1cccc3ccccc13)C(=O)[C@H](CC(=O)NCc1ccc(OC)c(OC)c1)C2	16.4µM*	·	·	-2.8%	·	?
CCOC(=O)/C(C#N)=C/c1cc2cc(C)c(C)cc2nc1Cl	?	-3.6%	6.0%	-17.3%	?	?
CC1CC(=O)Nc2cc(S(=O)(=O)NCc3ccccn3)ccc2S1 (configuration not stated)	·	·	·	-0.4%	·	·
Cc1cccc(NC(=O)c2ccc(F)c(S(=O)(=O)N3CCC4(CC3)OCCO4)c2)c1	?	-15.7%	?	0.0%	?	?
N#C/C(C(=O)N1CCOCC1)=c1/s/c(=C\c2ccccn2)c(=O)n1-c1ccccc1	3.1%	-11.8%	11.4%	0.0%	6.9%	4.5%
CC1CCN(C(=O)CCc2ncc(-c3c(F)cccc3F)o2)CC1	·	·	·	47.2%	·	·
CS(=O)(=O)N(CC(=O)N/N=C/c1cc2c(cc1Br)OCO2)c1ccccc1Br	14.6µM*	-13.6%	?	-19.3%	-27.2%	?
COc1ccc(O)c(C(=O)CC(=O)c2ccncc2)c1	?	·	·	3.3%	·	-28.9%
CCOc1ccc2c(c1)C(N(CCN1CCOCC1)C(=S)Nc1ccccc1OC)CC(C)(C)O2 (configuration not stated)	?	?	15.8µM*	24.0%	-8.0%	-28.9%
SMILES	TDP1 cell noCPT	Gal4-VP16 FLuc	RORgamma inh	12-LOX inh	ELG1 repair inh	TDP1 cell CPT
O=C(CSc1nc2cc(Cl)ccc2s1)Nc1cccc(S(=O)(=O)N2CCOCC2)c1	20.6µM*	-2.8%	?	-17.0%	?	?
COc1ccc2sc(-c3ccc(SC)cc3)c(C#CC(C)(C)O)c2c1	?	·	·	?	-14.3%	?
C[C@@H]1COC(=O)[C@H](NC(=O)OCC2c3ccccc3-c3ccccc32)C/C=C\C[C@@H](CC(=O)N(CCO)Cc2ccccc2)C(=O)N1	14.6µM*	·	·	·	11.3%	9.2µM*
O=C(Nc1ccc([N+](=O)[O-])cc1)Nc1ccc(N2CCOCC2)c2nonc12	23.1µM*	9.5%	0.4%	?	-9.6%	20.6µM*
Cn1cccc1CN1CCC[C@]2(N[C@H](c3ccc(C(F)(F)F)cc3)[C@@H]3C(=O)N(Cc4ccccc4)C(=O)[C@@H]32)C1=O	-21.9%	·	·	?	·	-14.8%
COc1ccc2cc(C(C)C(=O)Nc3cccc4cccnc34)ccc2c1 (configuration not stated)	·	·	·	16.8%	·	·
Cc1ccc(S(=O)(=O)N2CCOCC2)cc1C(=O)Nc1ccc(-c2cn3ccsc3n2)cc1	11.2µM*	21.0%	?	-22.9%	18.4µM*	11.2µM*
Cc1ccc(NC(=O)c2ccc(NCCCN3CCOCC3)c([N+](=O)[O-])c2)cc1Cl	20.6µM*	-21.2%	18.4%	-29.9%	18.4µM*	?
COc1nccc(N2CCC(CC(=O)NCCN3CCCCC3)CC2)n1	·	·	·	57.7%	·	·
CN(C)c1ccc(/C=N/Nc2nncc3ccccc23)cc1	13µM*	?	?	-24.4%	?	?
Cc1ccccc1N(C(=O)c1snc(C(N)=O)c1N)C(C(=O)NCc1ccccc1)c1ccc(O)cc1 (configuration not stated)	25.9µM*	-2.9%	22.5%	?	?	23.1µM*
Cc1ccn2c(Cc3ccccc3)c(-c3ccccc3)nc2c1	18.4µM*	·	·	?	·	18.4µM*
O=C(NC1CCN(Cc2ccccc2)CC1)c1cc2cc(Cl)ccc2[nH]1	·	·	·	-64.7%	·	·
Cc1cc(N)cc(C)c1-c1c(Br)cc(N)cc1Br	18.4µM*	·	·	?	·	13µM*
CCOc1ccc2c(n1)CCN(C(=O)c1ccn(CC)n1)C2	·	·	·	47.5%	·	·
